Our source for the growth inhibition values is PubChem BioAssay (NCI).

The structures appear in SMILES notation. This is part of a sample that, as a whole, favours compounds with a hit. Of some 79,000 tested, about 15% had one in any assay. A number with no mark means an inactive call. Activity calls are given as the source filed them. No stated cut-off is given here; in the data, active means growth inhibition above about 70%; inactive means the rest.

A short description of the first assay: NCI Yeast Anticancer Drug Screen. Data for the bub3 strain (AID 167). The conditions noted are these: S. cerevisiae bub3 mutant strain, at 50.0 µM, stronger effect = higher value. The procedure, abridged: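 Inhibition values come from growth of compound-treated mutant yeast normalised to vehicle-treated controls.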
`CCCCB1OB(CCCC)OB(CCCC)O1`: the growth inhibition was 7.15%. For the molecule `c1ccc2oc(C34OC5CC(CC(C5)O3)O4)nc2c1`, the growth inhibition is 0.5%. Same read-out and setting: under `CCCCCC1CCC(OC(=O)NC)CC1` (stereo not drawn) stands 25.4%; under `CCCCN(CCCC)CC(O)c1c2cccc(Cl)c2cc2c(Cl)cccc12` (stereo not drawn), 98.8% (active). For `CC(=O)OC1=C(OC(C)=O)N(S(=O)(=O)c2ccc(C)cc2)CCc2ccccc21`, the growth inhibition was 6.5%. Consider `Clc1ccccc1N=NNc1ccccc1Cl`, for which the growth inhibition is 6.35%. Still for that read-out and setting: under `[N-]=[N+]=NCC1OCOC1C1OCOC1CN=[N+]=[N-]` (stereo not drawn) stands 4.2%. The same measure, in the same setting: then `CCCCCCCNc1ccc(C(=O)OCC)cc1`, with 7.3%; and `CC(C)C(C(=O)O)N(C)C(=O)c1cnc2ccccc2n1` (stereo not drawn), with 17.6%; and `CC1OC(O)CC(NC(=O)C(F)(F)F)C1O` (stereo not drawn), with -1.1%. On the same count and under the same terms, then `O=S(=O)(O)c1cccc2nsnc12`, with 9.5%. For the molecule `Cc1sc2nc3n(c(=O)c2c1C)N=CN(c1ccccc1)C3`, the growth inhibition is -3.5%. On the same count and under the same terms, then `COc1ccc(C23CCC(=O)N2CCS3)cc1` (stereo not drawn), with 30%. The same measure, in the same setting: under `Nc1ccc(Nc2cc(=O)[nH]c(=O)[nH]2)cc1Cl` stands -3.2%; under `CCCCC1SCC(=O)N1c1nncs1` (stereo not drawn), 16.7%. Same read-out and setting: then `CC(Br)C(=O)NCC(=O)NCC(=O)O` (stereo not drawn), with 16.9%; and `CCC(C)c1cc(C(C)(C)C)cc(-n2nc3ccccc3n2)c1OS(=O)(=O)c1cccc(N)c1` (stereo not drawn), with -16.9%; and `COc1cccc(NC(=O)C(=O)C(C(=O)c2ccccc2F)C2OC(=O)c3ccccc32)c1` (stereo not drawn), with 7.85%.

With `N#C/C(=C/C=C/c1ccccc1)c1ccc([N+](=O)[O-])cc1`, the growth inhibition is 36.5%.

As for `COc1ccc(C(CC(C)(C)C)c2ccc(OC)cc2)cc1`, the growth inhibition is -11.9%. Still for that read-out and setting: under `CC(=O)OC1COC([n+]2cccc(C(N)=O)c2)C(OC(C)=O)C1OC(C)=O` (stereo not drawn) stands -9.95%; under `CCOC(=O)C(=Cc1ccc(Oc2ccccc2)cc1)C(=O)OCC`, 6.1%; under `O=C1C2=C(c3ccccc31)C(c1ccccc1Cl)N1C(=O)CCSC1=N2` (stereo not drawn), 4.65%.

A short description of the next assay: NCI Yeast Anticancer Drug Screen. Data for the mlh1 rad18 strain (AID 175). Conditions: S. cerevisiae mlh1 rad18 strain growth inhibition; at 50.0 µM; stronger effect = higher value. The procedure, abridged: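 Inhibition values reflect reduced growth of mutant yeast versus vehicle-treated controls following compound exposure; the mutations affect DNA damage repair.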
Consider `O=C(N/N=C1\C(=O)N(c2nccs2)C(=O)C(=O)C1c1nc2ccccc2s1)c1ccccc1O` (stereo not drawn), for which the growth inhibition was 34.1%.

For `CCc1nc2c([nH]1)c(=O)n(C)c(=O)n2C`, the growth inhibition was 20.4%. On the same count and under the same terms, then `O=c1[nH]c2cc([N+](=O)[O-])ccc2nc1/C(=N\Nc1ccccc1)C(O)c1ccc2c(c1)OCO2` (stereo not drawn), with 41.1%; and `CCN1CCC(O)(C(C(=O)O)c2ccccc2)CC1` (stereo not drawn), with 2.4%. On the same count and under the same terms, then `[Cl][Co][Cl].[NH-]CCC[NH-].[NH-]CCC[NH-]`, with 16.7%. The same measure, in the same setting: under `O=C(Nc1ccc([N+](=O)[O-])cc1Cl)OCCc1ccccn1` stands 20.5%; under `O=C(O)c1cc2oc3ccccc3c2cc1O`, 23.3%. For `CC(=O)N/C(=C/c1ccccc1)C(=O)NC(C)(C)C`, the growth inhibition is 0.05%.

Regarding `COC(=O)C1=C(C)NC(C)=C(C(=O)OC)C1c1ccc(NC(C)=O)cc1`, the growth inhibition is 10.9%. The same measure, in the same setting: under `c1ccc(C2CN3CCSC3=N2)cc1` (stereo not drawn) stands -16.9%. `CC(C)(C)OC(=O)c1cccc(C(=O)OC(C)(C)C)c1`: the growth inhibition was 17.3%.

As for `O/N=C1/CC2CCCCC2CC1(O)c1ccccc1` (stereo not drawn), the growth inhibition is 30.4%.

On to `CC(=O)CC(=O)C1CCC(C(=O)CC(C)=O)CC1` (stereo not drawn), for which the growth inhibition was -13.2%.

Take `Cc1cccc([Si](c2ccccc2)(c2ccccc2)c2ccccc2)c1`: the growth inhibition is 8.8%. The same measure, in the same setting: then `CC(=O)NC(CCC(=O)C=[N+]=N)C(=O)O` (stereo not drawn), with 12.6%. Still for that read-out and setting: then `O=c1[nH]nnc2ccccc12`, with -0.55%; and `O=C(O)C(Nc1ccc(Cc2ccc(NC(C(=O)O)c3ccccc3)cc2)cc1)c1ccccc1` (stereo not drawn), with 90% (active); and `CCCCB1OB(CCCC)OB(CCCC)O1`, with 4.25%.

Take `c1ccc2oc(C34OC5CC(CC(C5)O3)O4)nc2c1`: the growth inhibition was 10%. Same read-out and setting: under `CCCCCC1CCC(OC(=O)NC)CC1` (stereo not drawn) stands -6.95%; under `CCCCN(CCCC)CC(O)c1c2cccc(Cl)c2cc2c(Cl)cccc12` (stereo not drawn), 99.1% (active). Turning to `CC(=O)OC1=C(OC(C)=O)N(S(=O)(=O)c2ccc(C)cc2)CCc2ccccc21`, the growth inhibition was 36%. On the same count and under the same terms, then `Clc1ccccc1N=NNc1ccccc1Cl`, with 6.75%; and `[N-]=[N+]=NCC1OCOC1C1OCOC1CN=[N+]=[N-]` (stereo not drawn), with -3.5%. In the case of `CCCCCCCNc1ccc(C(=O)OCC)cc1`, the growth inhibition is -7.55%.
